Results reported in PubChem BioAssay (Tox21).
Records with an inconclusive call do not appear. Active and inactive are the calls of the source. Unless noted, calls follow the shape of the dose curve; as a rule, active = well fitted curve in the direction sought with a large enough effect in the repeat runs; inconclusive = weak or mixed curves; inactive = no such curve, though single readings can be large; an effect the other way counts as inactive or inconclusive.

Key:
[1] = qHTS assay to identify small molecule agonists of H2AX (AID 1224845; active = well fitted activation curve with a large enough effect in the signal ratio in the repeat runs, not every such curve was filed as active; the % refers to the signal ratio; also: potency is read from the fitted curve at half-maximal effect)
Procedure, shortened: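 Wild-type CHO-K1 cells plated overnight, then exposed 3 hr at 37C to compounds at 15 concentrations (0.76% DMSO). Lysed, then HTRF anti-pH2AX(S139)-cryptate/anti-H2AX-d2 detection after 24 hr at room temperature; emissions 665 and 620 nm.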

[2] = qHTS assay to identify small molecule agonists of H2AX - cell viability counter screen (AID 1224847; calls by dose curve; also: nearly all actives have a fitted effect of over 30% in size; also: potency is read from the fitted curve at half-maximal effect)
Procedure, shortened: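 Read-out: CellTiter-Glo luminescence, 30 min RT. Cells: wild-type CHO-K1, 1000/well, 10% FBS, plated overnight at 37C. Treatment: 15 concentrations, 3 hr, 37C, 0.76% DMSO.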

[3] = qHTS RealTime-Glo MT Cell Viability Assay in HepG2 cells - 24 hour (AID 1224867); also: nearly all actives have a fitted effect of over 50% in size; also: potency is read from the fitted curve at half-maximal effect
Procedure, shortened: (§1)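 Luminescence read-out: viable HepG2 cells reduce a prosubstrate to a NanoLuc substrate, giving a signal proportional to live cell number. Reads taken at 0, 8, 16, 24, 32 and 40 h of compound exposure at 37 C.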

[4] = qHTS RealTime-Glo MT Cell Viability Assay in HEK293 cells - 32 hour (AID 1224868); also: nearly all actives have a fitted effect of over 50% in size; also: potency is read from the fitted curve at half-maximal effect
Procedure, shortened: (§2)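 Nonlytic real-time viability readout: viable cells convert prosubstrate to NanoLuc substrate, giving luminescence proportional to live cell number. HEK293, 600 cells/well, compound added after 5 h, continuous culture at 37 C.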

[5] = A CellTox Green Cytotoxicity Assay to monitor cytotoxicity in HEK293 cells - 0 hour (AID 1224869); also: nearly all actives have a fitted effect of over 50% in size; also: potency is read from the fitted curve at half-maximal effect
Procedure, shortened: (§3)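 Nonlytic real-time cytotoxicity: HEK293 + CellTox Green reagent plated, 5 h preincubation, pintool compound addition (23 nL in DMSO), 37 C for 40 h, fluorescence measured at successive time points.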

[6] = qHTS RealTime-Glo MT Cell Viability Assay in HepG2 cells - 40 hour (AID 1224870); also: nearly all actives have a fitted effect of over 50% in size; also: potency is read from the fitted curve at half-maximal effect
Procedure, shortened: (§4)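 HepG2 cells mixed with RealTime-Glo MT reagents (NanoLuc plus cell-permeant prosubstrate) were seeded at 600 cells/well, incubated 5 h at 37 C/5% CO2, then pinned with compounds in DMSO; nonlytic luminescence tracked viability during 40 h treatment.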

[7] = A CellTox Green Cytotoxicity Assay to monitor cytotoxicity in HEK293 cells - 40 hour (AID 1224871); also: nearly all actives have a fitted effect of over 45% in size; also: potency is read from the fitted curve at half-maximal effect
Procedure, shortened: as §3

[8] = qHTS RealTime-Glo MT Cell Viability Assay in HEK293 cells - 16 hour (AID 1224872); also: nearly all actives have a fitted effect of over 50% in size; also: potency is read from the fitted curve at half-maximal effect
Procedure, shortened: as §2

[9] = qHTS RealTime-Glo MT Cell Viability Assay in HepG2 cells - 8 hour (AID 1224873); also: nearly all actives have a fitted effect of over 55% in size; also: potency is read from the fitted curve at half-maximal effect
Procedure, shortened: as §4

[10] = qHTS RealTime-Glo MT Cell Viability Assay in HEK293 cells - 40 hour (AID 1224874); conditions: RealTime-Glo luminescence; max response: active compounds read low; also: nearly all actives have a fitted effect of over 50% in size; also: potency is read from the fitted curve at half-maximal effect
Procedure, shortened: (§5)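 Cells were seeded together with NanoLuc luciferase and a prosubstrate that viable cells reduce to a luciferase substrate. After a 5 h incubation at 37 C/5% CO2, compounds were added and luminescence was measured repeatedly during 40 h of treatment.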

[11] = A CellTox Green Cytotoxicity Assay to monitor cytotoxicity in HEK293 cells - 24 hour (AID 1224875); also: nearly all actives have a fitted effect of over 45% in size; also: potency is read from the fitted curve at half-maximal effect
Procedure, shortened: as §3

[12] = A CellTox Green Cytotoxicity Assay to monitor cytotoxicity in HepG2 cells - 16 hour (AID 1224876); also: nearly all actives have a fitted effect of over 45% in size; also: potency is read from the fitted curve at half-maximal effect
Procedure, shortened: (§6)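 Read-out is fluorescence of a cyanine dye excluded from live cells that stains DNA of dead HepG2 cells, with signal proportional to cytotoxicity. Plates were read at 0, 8, 16, 24, 32 and 40 h after compound addition.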

[13] = qHTS RealTime-Glo MT Cell Viability Assay in HepG2 cells - 32 hour (AID 1224877); also: nearly all actives have a fitted effect of over 55% in size; also: potency is read from the fitted curve at half-maximal effect
Procedure, shortened: as §1

[14] = A CellTox Green Cytotoxicity Assay to monitor cytotoxicity in HepG2 cells - 40 hour (AID 1224879); also: nearly all actives have a fitted effect of over 40% in size; also: potency is read from the fitted curve at half-maximal effect
Procedure, shortened: as §6

[15] = qHTS RealTime-Glo MT Cell Viability Assay in HEK293 cells - 0 hour (AID 1224880); also: top concentration of the series differs between compounds; nearly all actives have a fitted effect of over 45% in size
Procedure, shortened: as §5

[16] = A CellTox Green Cytotoxicity Assay to monitor cytotoxicity in HEK293 cells - 32 hour (AID 1224881); also: nearly all actives have a fitted effect of over 40% in size; also: potency is read from the fitted curve at half-maximal effect
Procedure, shortened: as §3

[17] = qHTS assay to identify small molecule antagonists of the estrogen related receptor (ERR) signaling pathway from Tox21 library (AID 1224848); also: nearly all actives have a fitted effect of over 50% in size; also: potency is read from the fitted curve at half-maximal effect
Procedure, shortened: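 Cells: ERR line, 2,000/well; 6 h preincubation 37 C/5% CO2. Cpd in DMSO via pin tool; 18 h, 37 C. ONE-Glo, 30 min RT, luminescence.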

[18] = qHTS assay to identify small molecule agonists of the estrogen related receptor (ERR) signaling pathway from Tox21 library (AID 1224849; calls by dose curve; also: nearly all actives have a fitted effect of over 15% in size); conditions: ERR reporter cell line, ONE-Glo luciferase, 18 h; at 92.4 µM (top of the series) unless noted
Procedure, shortened: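 ERR cells, 6 h pre-incubation 37 C/5% CO2; cpd in DMSO pinned; 18 h 37 C; ONE-Glo added, 30 min RT; luminescence read. Agonist mode, qHTS.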

[19] = A CellTox Green Cytotoxicity Assay to monitor cytotoxicity in HepG2 cells - 24 hour (AID 1224878); also: nearly all actives have a fitted effect of over 45% in size; also: potency is read from the fitted curve at half-maximal effect
Procedure, shortened: as §6
% is scaled to controls: 0 for no effect and ±100 for the full control effect.

CCCCCCCCn1sc(Cl)c(Cl)c1=O
inactive: Potency [1] | Potency [5] | Potency [15]
active: Potency [2] 8 µM | Potency [3] 4.9 µM | Potency [4] 3.89 µM | Potency [6] 6.92 µM | Potency [7] 1.95 µM | Potency [8] 3.47 µM | Potency [9] 6.16 µM | Potency [10] 3.47 µM | Potency [11] 1.1 µM | Potency [12] 7.76 µM | Potency [13] 5.49 µM | Potency [14] 9.77 µM | Potency [16] 1.23 µM

CCc1cc(SCc2sc(-c3ccc(C(F)(F)F)cc3)nc2CN2CCN(c3ccc(OC)cc3)CC2)ccc1OCC(=O)O
inactive: activity change, positive = activation [18] -62.5% | Potency [5] | Potency [6] | Potency [9] | Potency [12] | Potency [19] | Potency [15]
active: Potency [1] 50.5 µM | Potency [2] 89.8 µM | Potency [17] 17.2 µM | Potency [4] 19.5 µM | Potency [8] 19.5 µM | Potency [10] 19.5 µM

Nc1nc2ccccc2n1Cc1ccc(F)cc1
inactive: Potency [1] | Potency [2] | activity change, positive = activation [18] -28.8% [at 42.5 µM] | Potency [3] | Potency [5] | Potency [6] | Potency [7] | Potency [9] | Potency [11] | Potency [12] | Potency [13] | Potency [16]
active: Potency [14] 23.9 µM

CCCN(CCC)C(=O)C(CCC(=O)OCCCN1CCN(CCOC(=O)Cc2c(C)n(C(=O)c3ccc(Cl)cc3)c3ccc(OC)cc23)CC1)NC(=O)c1ccccc1 (stereo not given)
inactive: Potency [1] | Potency [2] | activity change, positive = activation [18] -47.5% [at 42.5 µM] | Potency [5] | Potency [6] | Potency [7] | Potency [11] | Potency [15] | Potency [16]
active: Potency [17] 29.8 µM | Potency [8] 21.3 µM | Potency [12] 23.9 µM | Potency [19] 23.9 µM | Potency [14] 23.9 µM

CC(C)=CCOc1ccc(/C=C/C(=O)c2ccc(OCC=C(C)C)cc2OCC(=O)O)cc1
inactive: Potency [1] | Potency [2] | activity change, positive = activation [18] -23.7% [at 42.5 µM] | Potency [3] | Potency [4] | Potency [5] | Potency [6] | Potency [7] | Potency [8] | Potency [9] | max response [10] 1.22% | Potency [11] | Potency [12] | Potency [13] | Potency [19] | Potency [14] | Potency [15] | Potency [16]

CCCCN1CCCC[C@H]1C(=O)Nc1c(C)cccc1C
inactive: Potency [1] | Potency [2] | Potency [3] | Potency [4] | Potency [5] | Potency [6] | Potency [7] | Potency [8] | Potency [9] | max response [10] -2.09% | Potency [11] | Potency [12] | Potency [13] | Potency [19] | Potency [14] | Potency [15] | Potency [16]

Cc1oc(-c2ccccc2)nc1CCC(=O)c1ccc(CC2SC(=O)NC2=O)cc1 (stereo not given)
inactive: Potency [1] | Potency [2] | activity change, positive = activation [18] -19.2% [at 42.5 µM] | Potency [3] | Potency [4] | Potency [5] | Potency [6] | Potency [7] | Potency [8] | Potency [9] | max response [10] -22.3% | Potency [11] | Potency [13] | Potency [19] | Potency [14] | Potency [15] | Potency [16]

COc1ccc(CN2CCN(C(c3ccc(F)cc3)c3ccc(F)cc3)CC2)c(OC)c1OC
inactive: Potency [1] | activity change, positive = activation [18] -66.6% [at 42.5 µM] | Potency [5] | Potency [11] | Potency [12] | Potency [16]
active: Potency [2] 49.2 µM | Potency [17] 13.3 µM | Potency [4] 16.9 µM | Potency [7] 4.77 µM | Potency [8] 9.52 µM | Potency [10] 16.9 µM | Potency [14] 10.7 µM

Cc1cccc2c1cc1ccc3cccc4ccc2c1c34
inactive: Potency [1] | Potency [2] | Potency [17] | Potency [3] | Potency [5] | Potency [6] | Potency [9] | Potency [12] | Potency [13] | Potency [19] | Potency [14]
active: activity change, positive = activation [18] 35.4%

Nc1ccc2c3c(cccc13)-c1ccccc1-2
active: Potency [4] 24.8 µM | Potency [5] 22.1 µM | Potency [7] 39.3 µM | Potency [8] 24.8 µM | Potency [10] 27.8 µM | Potency [11] 44.1 µM | Potency [12] 39.3 µM | Potency [19] 44.1 µM | Potency [14] 44.1 µM | Potency [16] 44.1 µM
inactive: Potency [1] | Potency [2] | Potency [3] | Potency [6] | Potency [9] | Potency [13] | Potency [15]

CC(C)(C)c1ccc(C(=O)CCCN2CCC(OC(c3ccccc3)c3ccccc3)CC2)cc1
inactive: Potency [1] | Potency [15]
active: Potency [2] 55.2 µM | Potency [3] 21.3 µM | Potency [4] 9.52 µM | Potency [6] 19 µM | Potency [7] 23.9 µM | Potency [8] 8.49 µM | Potency [9] 19 µM | Potency [10] 9.52 µM | Potency [11] 21.3 µM | Potency [13] 19 µM | Potency [19] 23.9 µM | Potency [14] 19 µM | Potency [16] 23.9 µM
